In PubChem BioAssay:
Activity calls are given as the source filed them.

What was measured:
[1] = test system: Plasmodium falciparum Sir2 (PF13_0152, Sir2A); experiment: Plasmodium falciparum Sir2A binding compounds – biochemical, small-molecule microarray, 635 nm fluorescence, primary screen (AID 1098); conditions: fluorescence 635 nm, higher = more signal;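 further: score merges spot fluorescence intensity with its signal-to-noise ratio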
[2] = probe aDKK1 binding to arrayed compounds – biochemical, biotinylated probe, 635/667 nm fluorescence, primary screen (AID 1099); conditions: small-molecule microarray, higher = more signal;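 further: score merges 667nm spot fluorescence with signal to noise across triplicate slides; reference of the scale not given here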
[3] = probe aCHRDL2 binding to arrayed compounds – biochemical, biotinylated probe, 635/667 nm fluorescence, primary screen (AID 1100); conditions: small-molecule microarray, higher = more signal
[4] = change in splice reporter luminescence, either direction, cell-based, HEK293, spliceosome inhibition project, primary screen (AID 1101); conditions: HEK293 splicing luciferase reporter, 24 h, higher = more signal, called active from +8 up or from −8 down;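 further: HEK293 cells carrying a splicing-competent luciferase reporter gene; test concentration not given here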
[5] = target: Fibroblast growth factor 10 (Homo sapiens) (UniProt O15520); experiment: compounds binding fibroblast growth factor 10 – biochemical, small-molecule microarray, 635 nm fluorescence, primary screen (AID 1102); conditions: FGF10 binding, fluorescence 635 nm, higher = more signal
Chain of Fibroblast growth factor 10 (Homo sapiens) (O15520 whole entry, looked up): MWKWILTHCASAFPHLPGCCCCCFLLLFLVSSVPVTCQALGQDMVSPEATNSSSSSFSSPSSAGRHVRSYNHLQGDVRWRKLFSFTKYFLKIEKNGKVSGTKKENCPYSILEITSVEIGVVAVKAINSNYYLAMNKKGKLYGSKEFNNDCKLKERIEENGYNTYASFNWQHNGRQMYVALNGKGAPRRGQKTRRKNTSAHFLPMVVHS

[6] = test system: glycogen synthase kinase-3 (GSK3A per assay name; protocol says GSK3B); experiment: compounds binding glycogen synthase kinase-3 – biochemical, small-molecule microarray, 635 nm fluorescence, GSK3A, primary screen (AID 1103); conditions: fluorescence 635 nm, higher = more signal; further: the record names both GSK3A and GSK3B
[7] = target: Epidermal growth factor receptor (Homo sapiens) (UniProt P00533); experiment: compounds binding epidermal growth factor receptor – biochemical, small-molecule microarray, 635 nm fluorescence, primary screen (AID 1104); conditions: EGFR binding, higher = more signal;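 further: score merges 667 nm emission intensity with spot signal to noise over triplicate slides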
Chain of Epidermal growth factor receptor (Homo sapiens) (P00533 whole entry, looked up): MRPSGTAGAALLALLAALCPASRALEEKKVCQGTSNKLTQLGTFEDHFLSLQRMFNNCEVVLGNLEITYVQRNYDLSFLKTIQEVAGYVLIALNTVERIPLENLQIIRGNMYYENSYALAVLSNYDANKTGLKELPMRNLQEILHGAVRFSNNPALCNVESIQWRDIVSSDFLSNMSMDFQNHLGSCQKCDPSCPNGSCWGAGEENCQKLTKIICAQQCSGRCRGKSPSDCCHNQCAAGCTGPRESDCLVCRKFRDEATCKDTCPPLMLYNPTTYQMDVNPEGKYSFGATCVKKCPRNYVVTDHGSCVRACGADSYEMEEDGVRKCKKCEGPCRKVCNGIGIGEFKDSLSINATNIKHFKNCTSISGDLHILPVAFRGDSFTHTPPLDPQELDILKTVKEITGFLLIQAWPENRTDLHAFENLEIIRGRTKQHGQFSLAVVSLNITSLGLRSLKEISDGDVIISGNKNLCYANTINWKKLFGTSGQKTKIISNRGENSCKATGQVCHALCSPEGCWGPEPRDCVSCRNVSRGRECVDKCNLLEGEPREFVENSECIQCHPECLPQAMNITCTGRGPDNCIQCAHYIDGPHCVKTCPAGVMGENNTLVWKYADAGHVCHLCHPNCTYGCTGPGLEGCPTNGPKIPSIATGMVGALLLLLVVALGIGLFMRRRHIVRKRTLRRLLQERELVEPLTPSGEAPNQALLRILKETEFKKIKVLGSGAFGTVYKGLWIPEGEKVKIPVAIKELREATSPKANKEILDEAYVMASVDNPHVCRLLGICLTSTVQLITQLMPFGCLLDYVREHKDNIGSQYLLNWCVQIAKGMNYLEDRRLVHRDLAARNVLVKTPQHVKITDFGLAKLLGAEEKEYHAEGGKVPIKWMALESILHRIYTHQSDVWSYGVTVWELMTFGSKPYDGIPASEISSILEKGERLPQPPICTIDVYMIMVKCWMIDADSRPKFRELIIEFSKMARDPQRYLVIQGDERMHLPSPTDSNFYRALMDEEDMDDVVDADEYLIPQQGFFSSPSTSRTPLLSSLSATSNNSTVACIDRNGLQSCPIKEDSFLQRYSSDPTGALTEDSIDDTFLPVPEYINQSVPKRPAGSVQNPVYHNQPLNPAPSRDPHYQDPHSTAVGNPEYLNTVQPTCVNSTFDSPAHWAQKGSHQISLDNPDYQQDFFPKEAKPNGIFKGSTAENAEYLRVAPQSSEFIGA

[8] = target: Follistatin-related protein 3 (Homo sapiens) (UniProt O95633); experiment: compounds binding follistatin-related protein 3 – biochemical, small-molecule microarray, 635 nm fluorescence, primary screen (AID 1105); conditions: FSTL3 binding, higher = more signal;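 further: score merges emission near 667 nm and signal to noise per printed spot across three slides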
Chain of Follistatin-related protein 3 (Homo sapiens) (O95633 whole entry, looked up): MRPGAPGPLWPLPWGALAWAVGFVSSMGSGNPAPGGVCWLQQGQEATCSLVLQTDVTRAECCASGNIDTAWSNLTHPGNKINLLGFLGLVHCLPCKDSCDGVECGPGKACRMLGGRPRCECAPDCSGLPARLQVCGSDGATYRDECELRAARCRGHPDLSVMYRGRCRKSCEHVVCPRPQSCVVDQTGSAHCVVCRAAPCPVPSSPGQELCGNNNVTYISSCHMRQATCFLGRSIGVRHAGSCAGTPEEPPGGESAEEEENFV

[9] = target: Dickkopf-related protein 1 (Homo sapiens) (UniProt O94907); experiment: small molecules binding DKK1 protein – biochemical, small-molecule microarray, 635 nm fluorescence scan, primary screen (AID 1106); conditions: higher = more signal;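 further: score merges emission near 667 nm with signal to noise over three replicate slides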
Chain of Dickkopf-related protein 1 (Homo sapiens) (O94907 whole entry, looked up): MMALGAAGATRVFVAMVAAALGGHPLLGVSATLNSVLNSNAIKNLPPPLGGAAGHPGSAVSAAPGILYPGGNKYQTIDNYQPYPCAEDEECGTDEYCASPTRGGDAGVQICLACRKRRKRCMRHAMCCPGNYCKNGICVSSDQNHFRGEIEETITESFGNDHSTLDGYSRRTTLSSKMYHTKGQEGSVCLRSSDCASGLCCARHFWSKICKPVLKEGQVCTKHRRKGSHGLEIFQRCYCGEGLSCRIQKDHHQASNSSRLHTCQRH

[10] = test system: Inhibin beta A chain (activin A); experiment: small molecules binding activin A – biochemical, small-molecule microarray, 635 nm fluorescence scan, primary screen (AID 1107); conditions: INHBA, higher = more signal;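 further: mouse activin A protein probed at 4.33 µg/mL on printed slides; score merges bound-protein fluorescence near 667 nm with spot signal-to-noise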

Row | SMILES | composite z-score [1] | composite z-score [2] | composite z-score [3] | z-score [4] | composite z-score [5] | composite z-score [6] | composite z-score [7] | composite z-score [8] | composite z-score [9] | composite z-score [10]
1 | O=C(NCc1ccc(F)cc1)[C@H]1C[C@H]2C(=O)N[C@@H](Cc3ccccc3)C(=O)N2[C@H]1c1ccc(O)cc1 | 1.06 | -0.103 | 0.105 | -0.41 (inactive) | 0.123 | -0.469 | -0.394 | -0.383 | 0.274 | -0.266
2 | COc1ccc([Si](C)(C)[C@H]2[C@H](CC(=O)N3Cc4ccccc4C[C@H]3CO)O[C@@]3(C(=O)N(Cc4ccc(N5CCC5=O)cc4)c4ccccc43)[C@@H]2C)cc1 | 1.21 | -0.283 | 0.51 | -0.315 (inactive) | 1.15 | 0.972 | 1.11 | 1.44 | 1 | 1.28
3 | C=C(CCCC)C(=O)CC[C@H](OC(=O)c1cccnc1)c1ccccc1OCCO | 0.619 | -0.322 | 0.154 | -0.637 (inactive) | 0.704 | -1.05 | -0.0934 | 0.12 | 0.137 | 1.1
4 | COc1cc2c(cc1OC)CN(C(=O)[C@@H]1[C@H]3C(=O)O[C@H](c4ccccc4)[C@H](c4ccccc4)N3[C@H](c3ccc(O)cc3)[C@@]13C(=O)Nc1ccc(C#CC4(O)CCCCCC4)cc13)CC2 | 1.41 | -0.767 | -0.692 | 0.263 (inactive) | 1.28 | 1.29 | 0.458 | 0.498 | 0.474 | -0.439
5 | CC(C)(C)OC(=O)CC[C@]12N=C(c3ccc(OCCCO)cc3)O[C@H]1c1ccccc1N(CCS(=O)(=O)c1ccccc1)C2=O | 1.17 | 0.438 | 0.52 | 0.0112 (inactive) | 0.905 | 1.23 | 0.545 | 0.975 | 0.445 | 0.924
6 | CCOC(=O)C[C@H]1[C@H](OC(=O)Cc2ccc3c(c2)OCO3)[C@@H](NC(=O)c2ccc(-c3ccccc3)cc2)c2cc(OCCCO)ccc2N1C(=O)Cc1ccc(OC)cc1 | 0.489 | 0.55 | 0.456 | -2.01 (inactive) | 0.463 | 0.116 | -0.0154 | 0.543 | -0.0143 | 0.0884
7 | COCCOC(=O)N1C(=O)[C@@]2(c3cc(C#CCCO)ccc31)[C@H](C(=O)Nc1nc3ccccc3s1)[C@H]1C(=O)O[C@H](c3ccccc3)[C@H](c3ccccc3)N1[C@@H]2c1ccc(OCCO)cc1 | 1.27 | 0.385 | -0.284 | -0.021 (inactive) | 1.11 | 0.687 | 0.432 | 1.2 | 0.31 | 0.0763
8 | COCCOC(=O)N1C(=O)[C@@]2(c3cc(C#CCNC(N)=O)ccc31)[C@H](C(=O)NC[C@H](O)c1ccccc1)[C@H]1C(=O)O[C@H](c3ccccc3)[C@H](c3ccccc3)N1[C@@H]2c1ccccc1OCCO | 1.5 | -0.547 | 0.218 | -0.0247 (inactive) | 1.04 | 0.628 | 0.366 | 1.01 | 0.711 | 1.05
9 | O=C1OCCC/C=C\[C@H]2OC34C=CCN(Cn5nnc6ccccc65)C(=O)[C@H]3N(CCCCCCO)C(=O)[C@@H]4C12 (stereo not given in full) | 1.53 | -0.234 | 0.489 | -1.57 (inactive) | -1.41 | -0.662 | -0.636 | -0.321 | -0.774 | 1.12
10 | C[N+](C)(C)CCCCNC(=O)[C@H]1C[C@H]2C(=O)N[C@@H](Cc3ccccc3)C(=O)N2[C@H]1c1ccc(O)cc1 | 0.137 | -0.0123 | -0.0505 | 0.0946 (inactive) | 0.612 | 0.0215 | 0.231 | 0.953 | 1.22 | 0.859
11 | COc1ccc([C@H]2OC[C@@H]3CC4(CC=CC4)C(=O)N32)cc1 | 0.165 | -0.231 | -0.147 | -0.297 (inactive) | 0.93 | 0.784 | 1.04 | 1.31 | 1.42 | 1.25
12 | COCCOC(=O)N1C(=O)[C@@]2(c3ccccc31)[C@H](c1ccccc1OCCO)N1[C@H](c3ccccc3)[C@H](c3ccccc3)OC(=O)[C@H]1[C@@H]2C(=O)Nc1nc2ccccc2s1 | 1.4 | 0.262 | 0.245 | -0.968 (inactive) | 1.1 | 1.32 | 0.661 | 1.34 | 0.476 | 0.0911
13 | CN(C)CCCC[C@@H]1NC(=O)[C@H]2C[C@@H](C(=O)NCCCCCNC(=O)CS)[C@@H](c3cccc(OCCO)c3)N2C1=O | 1.12 | -0.144 | 0.61 | 0.515 (inactive) | 0.305 | 0.894 | 0.227 | 0.65 | 0.459 | -0.0899
14 | COC(=O)[C@@]1(Cc2ccc(F)cc2)[C@@H]2[C@@H](CC(=O)[C@H]2CC(=O)C(=O)N(C)C)CN1C(=O)c1ccccc1 | 0.532 | 1.21 | 1.19 | -0.191 (inactive) | 0.849 | 1.09 | 0.251 | 1.32 | -0.598 | 0.793
15 | NCCCCCNC(=O)[C@@H]1C[C@@H]2C(=O)NCC(=O)N2[C@@H]1c1ccc(O)cc1 | 1.15 | -0.0246 | -0.128 | -0.0882 (inactive) | 1.49 | 1.32 | -0.318 | 1.22 | 1.63 | 0.294
16 | O=C1O[C@@H](c2ccccc2)[C@@H](c2ccccc2)N2[C@@H](c3ccc(OCCO)cc3)[C@]3(C(=O)Nc4ccccc43)[C@@H](C(=O)NC[C@H](O)c3ccccc3)[C@H]12 | 1.17 | 0.189 | 0.2 | -0.203 (inactive) | 0.55 | 0.445 | 0.566 | 0.33 | 0.334 | 0.632
17 | CC(C)N1C(=O)[C@@]2(Cc3ccccc31)c1ccccc1C(=O)N(C1CCCCC1)[C@H]2c1ccc(CO)cc1 | 1.15 | -0.307 | -0.194 | 0.0789 (inactive) | 0.206 | 0.856 | 0.507 | 1.17 | 0.788 | 0.899
18 | CC(=O)N1Cc2ccccc2C[C@@]2(COC(c3ccc(OCCCO)cc3)=N2)C1=O | 1.32 | 1.18 | 1.31 | -1.66 (inactive) | 0.649 | 1.32 | 0.455 | 1.13 | 0.438 | 1.09
19 | NC(=O)[C@@H]1[C@H]2C(=O)O[C@H](c3ccccc3)[C@H](c3ccccc3)N2[C@H](c2ccc(O)cc2)[C@@]12C(=O)Nc1ccc(C#CC3(O)CCCCCC3)cc12 | 0.61 | -0.127 | 0.523 | 0.0171 (inactive) | -0.177 | -1.05 | -0.497 | -0.846 | -0.193 | -0.257
20 | CC(C)C[C@@H]1NC(=O)[C@@H]2C[C@H](C(=O)NCCCCCN)[C@H](c3cccc(OCCO)c3)N2C1=O | 1.44 | -0.0704 | 0.527 | -1.08 (inactive) | 0.272 | 0.685 | -0.26 | 0.627 | 0.387 | 0.842
21 | COCCOC(=O)N1C(=O)[C@@]2(c3cc(C#CC4=CCCCC4)ccc31)[C@H](C(=O)N1CCc3cc(OC)c(OC)cc3C1)[C@H]1C(=O)O[C@H](c3ccccc3)[C@H](c3ccccc3)N1[C@@H]2c1ccc(OCCO)cc1 | 0.563 | 0.0129 | -0.134 | 0.342 (inactive) | 1.3 | 1.3 | 0.649 | 1.03 | 0.8 | 0.706
22 | [N-]=[N+]=NCc1ccccc1C[C@]1(C(=O)NCC(O)CO)N=C(c2ccc(OCCCO)cc2)O[C@H]1c1ccccc1 (stereo not given in full) | -0.338 | 1.04 | 0.889 | 0.321 (inactive) | -0.337 | -0.836 | -0.886 | -0.689 | -1.37 | 0.51
23 | [N-]=[N+]=Nc1ccccc1[C@H]1OC(c2ccc(OCCCO)cc2)=N[C@@]1(Cc1ccccc1)C(=O)O | 1.68 | 0.292 | 0.381 | -1.23 (inactive) | 0.875 | 0.997 | 0.0509 | 0.727 | 0.293 | 1.12
24 | O=C(NCc1ccccc1)[C@@]1(Cc2ccccc2)N=C(c2ccc(OCCCO)cc2)O[C@H]1c1ccccc1 | 0.652 | 1.15 | 1.23 | 0.915 (inactive) | 0.366 | 0.3 | -0.47 | 0.448 | -0.996 | 0.425
25 | CCOC(=O)C[C@H]1[C@H](OC(=O)c2cc3ccccc3oc2=O)[C@@H](NC(=O)Cc2ccc(OC)cc2)c2cc(OCCCO)ccc2N1C(=O)c1ccccc1 | 0.39 | -0.351 | -0.355 | -0.854 (inactive) | 0.458 | 0.0878 | 0.436 | 0.23 | 0.313 | 0.726
26 | O=C1O[C@H](c2ccccc2)[C@H](c2ccccc2)N2[C@H]1[C@@H](C(=O)O)[C@]1(C(=O)Nc3ccc(C#CC4=CCCCC4)cc31)[C@H]2c1ccccc1OCCO | 1.49 | -0.738 | 0.134 | -0.246 (inactive) | 1.19 | 1.32 | 0.228 | 1.23 | 0.455 | 1.01
27 | O=C1OCCC/C=C\[C@H]2OC34C=CCN(c5ccc6ccccc6c5)C(=O)[C@H]3N(CCCCCCO)C(=O)[C@@H]4C12 (stereo not given in full) | 1.35 | -0.234 | 0.711 | -1.39 (inactive) | -0.873 | -0.525 | 0.102 | 0.0824 | -1.71 | 0.998
28 | CN1C(=O)C2C=CC(C(O)c3ccc(-c4ccccc4)s3)N(N(c3ccccc3)c3ccccc3)C2C1=O (stereo not given) | 0.61 | 0.818 | 0.798 | 0.214 (inactive) | 0.186 | 0.724 | -0.0198 | 0.338 | 0.0129 | 1.18
